About 79,000 compounds went through this panel and 15% of them were active in at least one assay; those are over-represented in the sample as a whole. Activity calls are given as the source filed them. Cut-off read from the data, not from the text of the source: active = growth inhibition above about 70%; inactive = the rest.
Assays:
[1] = NCI Yeast Anticancer Drug Screen. Data for the rad52 strain (AID 147);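 note: 0% = growth of vehicle-treated control cultures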; details: S. cerevisiae rad52 mutant growth inhibition, hits give high values
Procedure, shortened: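 Inhibition of yeast growth, referenced to vehicle controls, was the measured output for a strain with defective DNA damage repair.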

[2] = NCI Yeast Anticancer Drug Screen. Data for the wt1 strain (AID 149);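 note: 0% = growth of vehicle-treated wt1 cultures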; details: S. cerevisiae wt1 strain (SPY 50644) growth inhibition, hits give high values
Procedure, shortened: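 Yeast wt1 strain exposed to compounds; growth inhibition measured relative to vehicle-treated controls.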

[3] = NCI Yeast Anticancer Drug Screen. Data for the rad50EPP+ strain (AID 151);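 note: 0% = growth of vehicle-treated control cultures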; details: S. cerevisiae rad50 mutant strain, hits give high values
Procedure, shortened: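 Genetically defined yeast (rad50EPP+, DNA damage repair alteration) is grown with compound, and inhibition of growth is expressed relative to vehicle-treated controls.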

[4] = NCI Yeast Anticancer Drug Screen. Data for the mgt1 strain (AID 153); details: S. cerevisiae mgt1 mutant growth inhibition, hits give high values
Procedure, shortened: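 In the mgt1 strain, test compounds were added and growth inhibition was determined relative to vehicle-treated controls.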

[5] = NCI Yeast Anticancer Drug Screen. Data for the rad50 strain (AID 155);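 note: 0% = growth of vehicle-only cultures of the same strain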; details: S. cerevisiae rad50 strain growth inhibition, hits give high values
Procedure, shortened: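 Yeast carrying a defined DNA repair defect were exposed to test compounds, and growth was compared with vehicle-treated controls to give percent inhibition.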

[6] = NCI Yeast Anticancer Drug Screen. Data for the mec2-1 strain (AID 157); details: S. cerevisiae mec2-1 strain, hits give high values
Procedure, shortened: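 Each compound was tested on mec2-1 yeast, a strain altered in DNA damage repair or cell cycle control. Growth inhibition is reported relative to vehicle.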

[7] = NCI Yeast Anticancer Drug Screen. Data for the rad14 strain (AID 159);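 note: 0% = growth of vehicle-treated control cultures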; details: S. cerevisiae rad14 strain growth inhibition, hits give high values
Procedure, shortened: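 Yeast cells carrying a defined DNA-repair defect were exposed to compounds, and growth inhibition was calculated relative to vehicle-treated control cultures.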

[8] = NCI Yeast Anticancer Drug Screen. Data for the sgs1 mgt1 strain (AID 161);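 note: 0% = growth of cultures given vehicle only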; details: S. cerevisiae sgs1 mgt1 strain, hits give high values
Procedure, shortened: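 Test agents were incubated with a DNA-repair-mutant yeast strain. Growth was then read and compared against vehicle-treated controls.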

[9] = NCI Yeast Anticancer Drug Screen. Data for the CLN2oe strain (AID 163);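 note: 0% = growth of vehicle-only control cultures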; details: S. cerevisiae CLN2oe strain, hits give high values
Procedure, shortened: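 First, the altered yeast strain was treated with each compound; second, its growth was measured; finally, inhibition was derived by comparison with vehicle controls.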

[10] = NCI Yeast Anticancer Drug Screen. Data for the cln2 rad14 strain (AID 165);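 note: 0% = growth equal to vehicle treated cultures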; details: S. cerevisiae cln2 rad14 strain, hits give high values
Procedure, shortened: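 Test compounds were added to cln2 rad14 yeast cultures; inhibition of growth was then determined by comparison with vehicle treatment.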

[11] = NCI Yeast Anticancer Drug Screen. Data for the bub3 strain (AID 167); details: S. cerevisiae bub3 mutant strain, hits give high values
Procedure, shortened: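 Compounds were applied to a genetically altered yeast strain carrying a cell-cycle control defect. Growth inhibition was scored against vehicle-treated controls.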

[12] = NCI Yeast Anticancer Drug Screen. Data for the wt2 strain (AID 169);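 note: 0% = growth of vehicle-treated yeast cultures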; details: S. cerevisiae wt2 strain growth inhibition, hits give high values
Procedure, shortened: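 The panel's yeast strains carry defined changes in DNA repair or cell cycle genes. Each strain is grown with compound, and growth loss is scored relative to vehicle.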

[13] = NCI Yeast Anticancer Drug Screen. Data for the mlh1 strain (AID 171);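 note: 0% = growth of vehicle-treated control cultures of the same strain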; details: S. cerevisiae mlh1 strain growth inhibition, hits give high values
Procedure, shortened: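 Inhibition values reflect reduced yeast growth in the presence of compound, referenced to vehicle controls, using a strain chosen for its alteration in DNA repair or cell cycle control.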

[14] = NCI Yeast Anticancer Drug Screen. Data for the sgs1 strain (AID 173);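 note: 0% = growth of vehicle-only control cultures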; details: S. cerevisiae sgs1 mutant, hits give high values
Procedure, shortened: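 Vehicle-treated cultures served as reference for growth inhibition of a yeast strain altered in DNA damage repair or cell cycle control after compound exposure.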

[15] = NCI Yeast Anticancer Drug Screen. Data for the mlh1 rad18 strain (AID 175); details: S. cerevisiae mlh1 rad18 strain growth inhibition, hits give high values
Procedure, shortened: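 Inhibition values reflect reduced growth of mutant yeast versus vehicle-treated controls following compound exposure; the mutations affect DNA damage repair.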

[16] = at 5.0 µM (retest, dose inferred, filed as 0.5)
[17] = at 50.0 µM (retest, dose inferred, filed as 5.0)

Measured: growth inhibition

CCN(CC)CCN(C)CCc1ccc(Br)cc1
active: [1]; at 100.0 µM 91% | [2]; at 100.0 µM 83% | [4]; at 33.0 µM 84% | [4]; at 100.0 µM 96% | [5]; at 100.0 µM 85% | [6]; at 100.0 µM 78% | [7]; at 33.0 µM 87% | [7]; at 100.0 µM 97% | [9]; at 100.0 µM 89% | [11]; at 100.0 µM 84% | [12]; at 100.0 µM 94% | [13]; at 100.0 µM 94% | [14]; at 33.0 µM 85% | [14]; at 100.0 µM 94%
inactive: [1]; at 1.2 µM 12% | [1]; at 3.7 µM 19% | [1]; at 11.0 µM 37% | [1]; at 33.0 µM 48% | [2]; at 1.2 µM 5% | [2]; at 3.7 µM 11% | [2]; at 11.0 µM 19% | [2]; at 33.0 µM 32% | [3]; at 1.2 µM -3% | [3]; at 3.7 µM -3% | [3]; at 11.0 µM -2% | [3]; at 33.0 µM -2% | [3]; at 100.0 µM -3% | [4]; at 1.2 µM 5% | [4]; at 3.7 µM 10% | [4]; at 11.0 µM 40% | [5]; at 1.2 µM 7% | [5]; at 3.7 µM 10% | [5]; [16] -6% | [5]; at 11.0 µM 20% | [5]; at 33.0 µM 50% | [5]; [17] 11% | [5]; at 50.0 µM 31.8% | [6]; at 1.2 µM 10% | [6]; at 3.7 µM 17% | [6]; [16] 8% | [6]; at 11.0 µM 26% | [6]; at 33.0 µM 43% | [6]; [17] 26% | [6]; at 50.0 µM 33.6% | [7]; at 1.2 µM 15% | [7]; at 3.7 µM 36% | [7]; at 11.0 µM 57% | [8]; [16] 5% | [8]; [17] 41% | [8]; at 50.0 µM 68.4% | [9]; at 1.2 µM 11% | [9]; at 3.7 µM 15% | [9]; at 11.0 µM 35% | [9]; at 33.0 µM 64% | [10]; [16] 10% | [10]; [17] 52% | [10]; at 50.0 µM 53.4% | [11]; at 1.2 µM 10% | [11]; at 3.7 µM 16% | [11]; [16] 13% | [11]; at 11.0 µM 35% | [11]; at 33.0 µM 67% | [11]; [17] 21% | [11]; at 50.0 µM 53.5% | [12]; at 1.2 µM 6% | [12]; at 3.7 µM 11% | [12]; at 11.0 µM 33% | [12]; at 33.0 µM 68% | [13]; at 1.2 µM 7% | [13]; at 3.7 µM 13% | [13]; at 11.0 µM 31% | [13]; at 33.0 µM 60% | [14]; at 1.2 µM 10% | [14]; at 3.7 µM 23% | [14]; at 11.0 µM 49% | [15]; [16] -29% | [15]; [17] 25% | [15]; at 50.0 µM 68.3%

O=C(COC(=O)c1ccccc1)c1ccc(Br)cc1
inactive: [1]; at 1.2 µM 14% | [1]; at 3.7 µM 20% | [1]; at 11.0 µM 45% | [2]; at 1.2 µM 2% | [2]; at 3.7 µM -4% | [2]; at 11.0 µM 8% | [4]; at 1.2 µM 5% | [4]; at 3.7 µM 13% | [4]; at 11.0 µM 22% | [5]; at 1.2 µM 17% | [5]; at 3.7 µM 23% | [5]; [16] 31% | [5]; at 11.0 µM 68% | [6]; at 1.2 µM 4% | [6]; at 3.7 µM 7% | [6]; [16] 67% | [6]; at 11.0 µM 17% | [7]; at 1.2 µM 16% | [7]; at 3.7 µM 18% | [7]; at 11.0 µM 30% | [8]; [16] 58% | [9]; at 1.2 µM 0% | [9]; at 3.7 µM 13% | [9]; at 11.0 µM 64% | [10]; [16] 12% | [11]; at 1.2 µM 49% | [11]; at 3.7 µM 65% | [11]; [16] 41% | [12]; at 1.2 µM 16% | [12]; at 3.7 µM 63% | [13]; at 1.2 µM 12% | [13]; at 3.7 µM 17% | [13]; at 11.0 µM 38% | [14]; at 1.2 µM -12% | [14]; at 3.7 µM 10% | [15]; [16] 34%
active: [1]; at 33.0 µM 99% | [1]; at 100.0 µM 98% | [2]; at 33.0 µM 99% | [2]; at 100.0 µM 97% | [3]; at 1.2 µM 75% | [3]; at 3.7 µM 93% | [3]; at 11.0 µM 99% | [3]; at 33.0 µM 99% | [3]; at 100.0 µM 97% | [4]; at 33.0 µM 99% | [4]; at 100.0 µM 98% | [5]; at 33.0 µM 98% | [5]; [17] 99% | [5]; at 50.0 µM 98.8% | [5]; at 100.0 µM 97% | [6]; at 33.0 µM 99% | [6]; [17] 99% | [6]; at 50.0 µM 99.3% | [6]; at 100.0 µM 99% | [7]; at 33.0 µM 99% | [7]; at 100.0 µM 98% | [8]; [17] 99% | [8]; at 50.0 µM 99.4% | [9]; at 33.0 µM 99% | [9]; at 100.0 µM 97% | [10]; [17] 99% | [10]; at 50.0 µM 98.8% | [11]; at 11.0 µM 100% | [11]; at 33.0 µM 99% | [11]; [17] 99% | [11]; at 50.0 µM 99.7% | [11]; at 100.0 µM 99% | [12]; at 11.0 µM 96% | [12]; at 33.0 µM 100% | [12]; at 100.0 µM 99% | [13]; at 33.0 µM 99% | [13]; at 100.0 µM 98% | [14]; at 11.0 µM 90% | [14]; at 33.0 µM 99% | [14]; at 100.0 µM 99% | [15]; [17] 99% | [15]; at 50.0 µM 99.2%

Reference: PubChem BioAssay (NCI)
